Laboratory results as given in PubChem BioAssay AID651548 (Broad Institute, 2012).
In all, about 57,000 compounds went through this assay and about 200 (0.35%) were called active.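 How the source made its calls: active means mean inhibition of replicates at least 50% and every single replicate also reaching 50%; inconclusive means mean inhibition at least 50% but some replicate falls below 50%; inactive means mean inhibition under 50%.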 For the sample, actives were picked, then their nearest neighbours and some compounds at random.

Target: Histone-lysine N-methyltransferase EZH2 (Homo sapiens) (UniProt Q15910)
Assay: inhibition of PRC2 H3K27 methylation – biochemical, DELFIA time-resolved fluorescence, single point, primary screen (AID 651548);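 further: dimethyl H3K27 on biotinylated H3 21-44 peptide detected by antibody; plate controls were median neutral control wells for no effect and median positive control wells for full effect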
Settings: DELFIA TRF, 1 h, at 12.5 µM, active compounds read high

Chain of Histone-lysine N-methyltransferase EZH2 (Homo sapiens) (Q15910 whole entry, looked up): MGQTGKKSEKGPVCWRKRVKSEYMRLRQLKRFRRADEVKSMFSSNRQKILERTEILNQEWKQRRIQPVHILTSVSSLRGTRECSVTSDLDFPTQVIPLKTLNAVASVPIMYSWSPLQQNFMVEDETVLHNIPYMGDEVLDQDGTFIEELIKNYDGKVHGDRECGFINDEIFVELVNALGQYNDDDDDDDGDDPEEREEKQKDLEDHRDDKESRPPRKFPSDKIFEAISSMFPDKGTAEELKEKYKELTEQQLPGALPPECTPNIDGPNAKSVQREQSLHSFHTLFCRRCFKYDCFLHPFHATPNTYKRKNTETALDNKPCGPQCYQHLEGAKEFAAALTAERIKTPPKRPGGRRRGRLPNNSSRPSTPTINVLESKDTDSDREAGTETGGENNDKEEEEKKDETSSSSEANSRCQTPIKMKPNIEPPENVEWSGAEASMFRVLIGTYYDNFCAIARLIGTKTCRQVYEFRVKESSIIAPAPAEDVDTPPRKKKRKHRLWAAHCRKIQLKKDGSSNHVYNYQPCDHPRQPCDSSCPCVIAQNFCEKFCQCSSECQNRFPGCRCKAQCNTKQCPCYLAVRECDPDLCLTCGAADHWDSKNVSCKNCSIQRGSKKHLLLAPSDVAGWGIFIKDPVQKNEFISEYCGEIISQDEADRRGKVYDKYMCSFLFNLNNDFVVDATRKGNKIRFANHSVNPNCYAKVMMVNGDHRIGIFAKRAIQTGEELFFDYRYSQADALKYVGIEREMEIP

Compound | inhibition
CO[C@@H]1CN(C)C(=O)c2cc(NC(=O)C3CC3)ccc2OC[C@H](C)N(C(=O)c2ccccc2F)C[C@H]1C | 3.97% (inactive)
C[C@@H]1CN([C@@H](C)CO)C(=O)Cc2cc(NC(=O)C3CCCCC3)ccc2O[C@H]1CN(C)C(=O)Nc1ccccc1 | 1.25% (inactive)
O=C(C[C@H]1C=C[C@@H](NC(=O)c2ccc(F)cc2)[C@@H](CO)O1)NCCc1ccncc1 | -4.57% (inactive)
CC(C)NC(=O)N(C)C[C@H]1Oc2ncc(-c3ccccc3F)cc2C(=O)N([C@@H](C)CO)C[C@@H]1C | -0.301% (inactive)
COc1cccc(NC(=O)N[C@H]2C=C[C@@H](CC(=O)Nc3ccc(-c4ccccc4)cc3)O[C@@H]2CO)c1 | -1.25% (inactive)
C[C@@H]1CN([C@@H](C)CO)C(=O)c2c(c3ccccc3n2C)-c2ccccc2CO[C@H]1CN(C)C(=O)N[C@H](C)c1ccccc1 | -0.352% (inactive)
O=C(C[C@H]1C[C@H]2c3cc(NC(=O)CC4CC4)ccc3O[C@H]2[C@H](CO)O1)NCc1ccccc1 | -28.9% (inactive)
CC(C)NC(=O)N[C@@H]1C=C[C@@H](CC(=O)N2CCCCC2)O[C@@H]1CO | 7.89% (inactive)
O=C(O)CCCc1ccccc1 | -7.51% (inactive)
CCCC(=O)Nc1ccc2c(c1)C(=O)N(C)C[C@@H](OC)[C@@H](C)CN(C(=O)CC)[C@H](C)CO2 | 8.4% (inactive)
O=C(C[C@H]1C=C[C@H](NC(=O)Nc2ccc(C(F)(F)F)cc2)[C@@H](CO)O1)NCCN1CCCC1 | 11.8% (inactive)
CC1=COC(O[C@@H]2O[C@H](CO)[C@@H](O)[C@H](O)[C@H]2O)C2C1CC(O)C2CO (stereo not given in full) | 58.6% (active)
COc1cccc(NC(=O)Nc2ccc3c(c2)OC[C@@H](C)NC[C@@H](C)[C@H](OC)CN(C)C3=O)c1 | -3.01% (inactive)
O=C(CCCCCCC(=O)Nc1ccccc1O)N/N=C/c1ccc(Oc2ccccc2)cc1 | 60.3% (active)
O=C(CN1CCOCC1)N[C@@H]1CC[C@@H](CCn2cc(C3CCCCC3)nn2)O[C@@H]1CO | 3.73% (inactive)
C/C=C1/[C@H](O[C@@H]2O[C@H](CO)[C@@H](O)[C@H](O)[C@H]2O)OC=C2C(=O)O[C@@H]3C[C@@H](C(C)CO)[C@H](COC(=O)C[C@H]21)[C@H]3C (stereo not given in full) | -12.8% (inactive)
O=C(C[C@@H]1C=C[C@@H](NS(=O)(=O)c2ccc(F)cc2)[C@@H](CO)O1)NCCN1CCCCC1 | 7.22% (inactive)
O=C(CCCCCCC(=O)Nc1ccccc1O)N/N=C/c1ccc(C(F)(F)F)cc1 | -17.5% (inactive)
O=C(CN1CCOCC1)N[C@H]1CC[C@@H](CCNS(=O)(=O)c2ccccc2F)O[C@H]1CO | 0.878% (inactive)
O=C(C[C@@H]1C[C@@H]2c3cc(NC(=O)c4ccc5c(c4)OCO5)ccc3O[C@@H]2[C@H](CO)O1)NCC1CC1 | 6.48% (inactive)

Compound | inhibition
O=S(=O)(N[C@@H]1CC[C@@H](CCn2cc(-c3ccccn3)nn2)O[C@@H]1CO)c1cccc(Cl)c1 | 1.97% (inactive)
C[C@H](O)C#Cc1ccc2c(c1)O[C@H](CN(C)C(=O)C1CC1)[C@@H](C)CN([C@H](C)CO)S2(=O)=O | 7.79% (inactive)
CO[C@@H]1CN(C)C(=O)c2cc(NC(=O)NC3CCCCC3)ccc2OC[C@H](C)N(CC2CC2)C[C@H]1C | -6.48% (inactive)
C[C@H]1CN([C@@H](C)CO)C(=O)c2cccc(NC(=O)Nc3ccccc3)c2O[C@H]1CN(C)Cc1ccc(C(F)(F)F)cc1 | -14.8% (inactive)
COc1ccc(CN2C[C@@H](C)[C@H](OC)CN(C)C(=O)c3cc(NC(C)=O)ccc3OC[C@@H]2C)cc1 | -2.6% (inactive)
C[C@@H]1CN([C@@H](C)CO)S(=O)(=O)c2ccc(-c3ccc(C#N)cc3)cc2O[C@H]1CN(C)Cc1ccccn1 | 5.38% (inactive)
CO[C@@H]1CN(C)C(=O)c2cc(NC(=O)c3ccccc3)ccc2OC[C@@H](C)N(C(C)=O)C[C@@H]1C | 4.81% (inactive)
C[C@@H]1CN([C@H](C)CO)S(=O)(=O)c2ccc(C#CCC3CCCC3)cc2O[C@H]1CN(C)Cc1ccc(C(=O)O)cc1 | 58.1% (active)
CN(C)C(=O)C[C@H]1C[C@H]2c3cc(NC(=O)Nc4ccc(C(F)(F)F)cc4)ccc3O[C@H]2[C@@H](CO)O1 | -22.5% (inactive)
CO[C@H]1CN(C)C(=O)c2ccc(NC(=O)C3CCCC3)cc2OC[C@@H](C)NC[C@@H]1C | 7.43% (inactive)
CC(C)(C)S(=O)N1Cc2cc(C(=O)O)nc(-c3cccc(-c4cc5ccccc5o4)c3)c2[C@@H]1CCO (stereo not given in full) | 9.63% (inactive)
COc1ccc(C(=O)Nc2ccc3c(c2)OC[C@H](C)N(C(C)=O)C[C@@H](C)[C@@H](OC)CN(C)C3=O)cc1 | -11.8% (inactive)
COc1ccc(NC(=O)N[C@H]2CC[C@@H](CCNS(=O)(=O)c3cccc(Cl)c3)O[C@H]2CO)cc1 | -37.3% (inactive)
CN(C)C(=O)C[C@H]1C[C@@H]2c3cc(NC(=O)NC4CCCCC4)ccc3O[C@@H]2[C@@H](CO)O1 | 9.52% (inactive)
CCC(=O)N(C)C[C@H]1Oc2cc(C#CC3CCCC3)ccc2S(=O)(=O)N([C@H](C)CO)C[C@@H]1C | 10% (inactive)
COC(=O)[C@H](Cc1ccc(N=[N+]=[N-])cc1)N1CC2=C[C@@H](C3CC3)n3c(=O)n(C)c(=O)n3[C@H]2[C@@H]1[C@@H](O)Cc1ccccc1 | 1.09% (inactive)
CCCNC(=O)N1C[C@@H](C)[C@@H](OC)CN(C)C(=O)c2ccc(NC(=O)CCC)cc2OC[C@H]1C | -3.61% (inactive)
CCNC(=O)C[C@@H]1CC[C@@H](NC(=O)NC2CCCCC2)[C@H](CO)O1 | -1.26% (inactive)
CC(C)NC(=O)N[C@@H]1CC[C@H](CC(=O)NCCN2CCCC2)O[C@@H]1CO | -11.4% (inactive)
C[C@@H]1CCCCO[C@@H](CN(C)Cc2ccncc2)[C@H](C)CN([C@H](C)CO)C(=O)c2cc(NC(=O)CCC(F)(F)F)ccc2O1 | 0.938% (inactive)
